HCMV antiviral = blocks human cytomegalovirus replication | activity change, negative = inhibition, % at 57.5 µM | HFF cells, HCMV-luciferase reporter, 72 h; active compounds read low | actives 4.5% (n = 410,000); in the data active = activity change below about -60%; inconclusive = no clear call, values can overlap the other calls; inactive = above about -39%
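Two compound doses tested in HFFs infected with HCMV-luciferase, MOI 1 PFU/cell, 72 h at 37C. Lysate luminescence read with OneGlo; data normalized against buffer-only and 10uM Salinomycin inhibitor controls.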
Sm TGR block = inhibitors of Schistosoma mansoni thioredoxin glutathione reductase | Potency, µM (series often up to 114 µM), usual class: inhibitors | actives 3% (n = 360,000) | purified TGR, DTNB reduction, TNB absorbance 405 nm; also: nearly all actives have a fitted effect of over 60% in size
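TGR 20 nM + NADPH 100 uM (dispensed conc.), cpd preinc 15 min RT; start with NADPH (500 uM addition) then DTNB (15 mM addition). Kinetic TNB absorbance, 405 nm filter. Four-parameter Hill fit across titration.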
Pf growth 48h = P. falciparum growth inhibition at 48 hours (one generation); Potency, µM (highest dose often 28.7 µM), most hits filed as inhibitors; P. falciparum luciferase growth in erythrocytes, 48 h; actives 5.9% (n = 310,000)
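Luciferase-expressing parasites in RBCs, 2% Hct / 0.1% parasitemia final; RPMI 1640 + 0.5% Albumax; 37 C, 5% CO2, one generation; luminescence read-out, lower signal = inhibition.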
SARS PLpro yeast = blocks SARS-CoV papain-like protease in a yeast assay; S. cerevisiae expressing SARS-CoV PLpro, growth rescue; Potency, µM (titrated, usually from 32.9 µM), most hits filed as activators; actives 0.19% (n = 330,000); calls by dose curve; also: nearly all actives have a fitted effect of over 55% in size
HCV inhibitor = blocks hepatitis C virus. Potency, µM (top dose mostly 41.8 µM), actives largely listed as inhibitors. AID 651820. Huh7.5.1 HCVcc-Cre infection, luciferase reporter, 44 h. actives 3.4% (n = 340,000)
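1,000 cells/well; 4 h culture; + compound; + HCVcc-Cre (~0.5 moi); 44 h; luciferase substrate, RT 15 min; read 15 sec.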
Pf growth 96h = P. falciparum growth inhibition at 96 hours | P. falciparum luciferase reporter growth, 96 h | Potency, µM (highest dose often 28.7 µM), most hits filed as inhibitors | actives 6.9% (n = 320,000)
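Readout is luminescence from an integrated firefly luciferase in P. falciparum. Red cells, 2% hematocrit and 0.05% parasitemia final, were cultured with compound through two parasite generations (96 hours) at 37 C, 5% CO2.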
Hits are given with their value; . = inactive; ? = inconclusive; / = not tested or not shown. A selection: hits, their analogues and other compounds. The true share with any hit is near 15%. Unless noted, calls follow the shape of the dose curve; as a rule, active = well fitted curve in the direction sought with a large enough effect; inconclusive = small, poorly fitted or top-dose-only effect, or another doubt; inactive = no such curve, though single readings can be large; an effect the other way counts as inactive or inconclusive.

SMILES	HCMV antiviral	Sm TGR block	Pf growth 48h	SARS PLpro yeast	HCV inhibitor	Pf growth 96h
O=C1c2ccccc2NC(c2ccc(-c3ccc(Br)cc3)o2)N1O (stereo unspecified)	-72	.	?	/	?	.
O=C1CC(N2CCCCCC2)C(=O)N1c1ccc2c(c1)OCO2 (stereo unspecified)	.	7.9µM	.	.	.	.
Cc1ccc(C(CCNC(C)c2cccs2)c2ccco2)cc1 (stereo unspecified)	-60.9	.	10.4µM	.	.	?
CCOC(=O)[C@@H]1[C@H]2COc3ccc(Br)cc3[C@H]2N2C(=O)N(c3ccc(F)cc3)C(=O)[C@]12C	.	.	?	.	.	?
COc1ccc(NC(=O)CCC2CCCCC2)cc1S(=O)(=O)N1CCCCC1	-81.6	.	?	.	?	?
CN(C(=O)COc1ncnc2sccc12)C1CCCCC1	.	.	.	.	.	.
CCC[C@H]1[C@@H](NS(=O)(=O)c2ccc(OC)cc2)CC[C@@]23CCCN2C(=O)CCC[C@@H]13	.	/	/	/	/	/
O=C(CCN1C(=O)/C(=C/c2ccccc2Cl)SC1=S)Nc1ccccn1	.	.	.	?	.	.
CCOC(=O)[C@]12Cc3cc(OC)ccc3[C@H]1N(C)C(=O)c1cc(OC)ccc12	-106	/	/	/	/	/
O=C(NC1CCCCC1)C1COc2ccccc2O1 (stereo unspecified)	.	28µM	.	.	.	.
COc1cc(C#N)c(N=C(SCC#N)N2CCOCC2)cc1OC	.	.	.	.	.	.
CCOc1ccc(-c2cn3c(n2)sc2cc(C(=O)NC(C)C45CC6CC(CC(C6)C4)C5)ccc23)cc1 (stereo unspecified)	/	.	/	/	/	/
CCOC(=O)c1ccc(-n2c(N)c(C(=O)NCc3ccco3)sc2=S)cc1	.	.	?	.	.	.
N#Cc1nc(COc2ccccc2F)oc1NCCCn1ccnc1	.	25µM	.	.	.	.
COc1ccccc1C(=O)NC1CCCCCCC1	.	.	?	.	.	?
CC(C)C(=O)Nc1cccc(C(=O)Nc2nnc(CC(C)(C)C)s2)c1	.	.	/	/	/	/
CCOC(=O)/C(C)=N/Nc1nc(-c2ccc(NC(C)=O)cc2)cs1	.	11.2µM	?	.	?	10.4µM
O=C(NC12CC3CC(CC(C3)C1)C2)c1cc2nc(-c3ccco3)cc(C(F)(F)F)n2n1	/	.	/	.	.	.
COc1ccc(/C=N/N2C(=O)CSC2=S)cc1	.	?	.	/	.	?
COc1cc(/C=C2\SC(N)=NC2=O)ccc1O	-75	.	.	.	?	.
O=C(NCc1ccco1)c1cccs1	.	35.5µM	?	.	.	/
CC1(c2cc(F)ccc2F)NC(=O)N(CC(=O)Nc2cccc(S(=O)(=O)N3CCCC3)c2)C1=O (stereo unspecified)	.	.	12µM	.	.	?
Cc1c(NC2(C#N)CCCC2)c(=O)n(-c2ccccc2)n1C	/	40µM	.	.	.	.
CCc1ccc(NC(=O)Cn2c3[n+](c4c(F)c(F)ccc42)CCCCC3)cc1	.	.	3.7µM	.	?	?
COc1cccc(CN(C(=O)/C=C/c2ccc(Cl)cc2)C2CCS(=O)(=O)C2)c1 (stereo unspecified)	.	.	?	.	.	.
SMILES	HCMV antiviral	Sm TGR block	Pf growth 48h	SARS PLpro yeast	HCV inhibitor	Pf growth 96h
Cc1ccc(S(=O)(=O)N(C)CC(=O)N2CCCCCC2)cc1	.	.	.	.	.	?
Brc1cc2[nH]cnc2c2ccccc12	.	?	?	.	10µM	/
COc1ccc(C2=NN(C(N)=S)C(c3ccco3)C2)cc1 (stereo unspecified)	.	8.9µM	.	?	.	.
O=S(=O)(Nc1ccc2nc(-c3ccc(F)cc3)oc2c1)c1ccccc1	.	.	/	/	/	/
COc1ccc(NC(=O)CSc2nnc(NC(=O)C3CC3)s2)cc1OC	.	.	.	.	/	.
O=S(=O)(c1c(Cl)cc(Br)cc1Cl)N1CCN(C(=S)NC2CC2)CC1	?	/	/	.	25.1µM	/
